A selection: hits, their analogues and other compounds. The true share with any hit is near 21%.
NS1 function inh: qHTS Assay for Inhibitors of Influenza NS1 Protein Function | Potency, µM (doses to about 46.1 µM), for inactives: at the top dose activity, positive = more growth | 0.4% of 270,000 active | AID 2326, 2010; calls by dose curve; also: potency is read from the fitted curve at half-maximal effect; actives are rising curves; nearly all actives have a fitted effect of over 50% in size
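OD600 was taken as the measure of yeast growth restored by compound in an NS1-expressing S. cerevisiae strain. Cells had been washed out of glucose medium and diluted 1:100 into galactose -URA medium, pH 6.0.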
Pf growth 48h: Primary qHTS for delayed death inhibitors of the malarial parasite plastid, 48 hour incubation; Potency, µM (highest dose often 28.7 µM), for inactives: at the highest dose activity change, negative = inhibition, actives largely listed as inhibitors; 5.9% of 310,000 active; P. falciparum luciferase growth in erythrocytes, 48 h; also: potency is read from the fitted curve at half-maximal effect; % is scaled to controls: 0 for no effect and ±100 for the full control effect
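Growth was read as firefly luciferase luminescence after a 48 h, 37 C, 5% CO2 exposure of compounds to reporter-bearing P. falciparum cultures (0.1% parasitemia, 2% hematocrit final) in Albumax-supplemented RPMI 1640.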
Shiga inhibitor: A qHTS for Small Molecule Inhibitors of Shiga Toxin | Vero cells, Shiga toxin protein synthesis inhibition reporter | inhibition, % at 38.7 µM | 9.2% of 290,000 active | AID 2315, 2010; in the data active = inhibition mostly above about 28%, no sharp cut-off; inactive = mostly below about 43%; also: 0% is about no effect
Pf growth 96h: Primary qHTS for delayed death inhibitors of the malarial parasite plastid, 96 hour incubation. P. falciparum luciferase reporter growth, 96 h. Potency, µM (top dose mostly 28.7 µM), for inactives: at the highest dose activity change, negative = inhibition, actives largely listed as inhibitors. 6.9% of 320,000 active. AID 504834, 2011; also: potency is read from the fitted curve at half-maximal effect; % is scaled to controls: 0 for no effect and ±100 for the full control effect
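96 h incubation, 37 C, 5% CO2, of luciferase-reporter P. falciparum-infected RBCs (2% hematocrit, 0.05% parasitemia final) with test compounds; endpoint luminescence.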
CHX counter: Cycloheximide Counterscreen for Small Molecule Inhibitors of Shiga Toxin. cell reporter, cycloheximide protein synthesis inhibition counterscreen. max response, %. 12% of 300,000 active. AID 2314, 2010; in the data active = max response mostly above about 13%, no sharp cut-off; inactive = mostly below about 14%; also: read at 38.3 µM for the half of the compounds with a filed dose; 0% is about no effect
* = called active by the depositor; ? = inconclusive; . = not tested or not shown; [ ] = another dose, or the depositor's remark. Unless noted, calls follow the shape of the dose curve; as a rule, active = well fitted inhibition curve with a large enough effect; inconclusive = small, poorly fitted or top-dose-only effect, or another doubt; inactive = no such curve, though single readings can be large or run the other way.

SMILES	NS1 function inh	Pf growth 48h	Shiga inhibitor	Pf growth 96h	CHX counter
CS(=O)(=O)N(CC(=O)NCCSc1ccccn1)c1cccc2ccccc12	6%	10%	26	0%	4
CCN1C(=NCCCCO)N[C@@H](c2ccccc2)C(C(=O)OC)=C1C	10%	-23%	-2	55%	-2
Cc1cccc(Cn2ccc(NC(=O)c3ccc4c(c3)OCO4)n2)c1	.	8%	74*	?	28*
CCC1=NN(C(=O)Cc2ccccc2)C(O)(c2ccncc2)C1 (stereo not given)	4%	?	-7	?	-1
NC(=O)c1c(NC(=O)c2ccncc2)sc2c1CCCCCC2	-11%	-12%	26	2%	12*
CCSc1nnc(NC(=O)[C@H](C)N2C(=O)C3CC=CCC3C2=O)s1 (stereo not given in full)	.	43%	-5	68%	9
CCn1c(C)nc2cc(-c3nc4n(n3)Cc3ccccc3-4)ccc21	-14%	0.19µM*	-22	0.21µM*	-10
O=C(N/N=C/c1ccccc1F)NC1CCCCC1	-2%	157%	33*	-4%	18*
Cc1cc(C(=O)Nc2nnc(C3CCCCC3)s2)no1	-114%	28%	40	209%	16
COc1ccccc1CCC(=O)Nc1ccc(C)cc1Cl	.	193%	90*	119%	55*
C(=N\c1nccs1)/Nc1nccs1	1%	8%	2	45%	-5
CCOC1OC(=O)C(Cl)=C1Nc1ccc(C)cc1C (stereo not given)	6%	?	-9	2.3µM*	-3
Cn1c(C(=O)N2CCC(C(=O)N3CCOCC3)CC2)cc2sccc21	-6%	24%	-5	12µM*	-4
COc1ccc(OCC(O)Cn2c(Nc3cccc(C)c3)nc3c2c(=O)n(C)c(=O)n3C)cc1 (stereo not given)	-2%	2.3µM*	-13	3.3µM*	-1
O=C(CSc1ccsc1[N+](=O)[O-])NCc1ccccc1	.	124%	112*	15µM*	44*
O=C(N/N=C/c1ccc(-c2ccc(Br)cc2)o1)c1ccc2c(c1)OCO2	.	-21%	27	?	14
CC(C)CCNC(=O)COc1ccc(N(C)S(=O)(=O)c2ccc(F)cc2)cc1	.	-43%	-8	-20%	8
COc1ccc2c(c1)NC(c1ccc(N(C)C)cc1)c1cccn1-2 (stereo not given)	4%	-18%	79*	?	25*
O=C(O)CCc1nn2c3ccccc3n(Cc3ccccc3F)c2nc1=O	.	9%	2	0%	-1
C=C(Nc1ccc(OCC)cc1)Nc1ccc(OCC)cc1	.	-6%	-6	-5%	-5
CCCn1c(N)c(C(=O)CSc2nnc(Cc3ccccc3)o2)c(=O)n(C)c1=O	-8%	8.3µM*	1	?	3
CCOC(=O)N1CCN(S(=O)(=O)c2ccc(C(=O)Nc3nc4ccc(F)cc4s3)cc2)CC1	14%	-7%	-9	?	1
O=C(CSC1=NS(=O)(=O)c2cc(F)ccc2N1)NCCc1ccccc1	.	4%	.	10%	.
Cc1ccc(Cn2c(SCCN3CCCCC3)nc3c2c(=O)[nH]c(=O)n3C)cc1	-20%	-14%	-8	3.7µM*	-4
CC(C(=O)O)c1ccc(C(=O)c2ccccc2)s1 (stereo not given)	.	3%	.	10%	.
SMILES	NS1 function inh	Pf growth 48h	Shiga inhibitor	Pf growth 96h	CHX counter
CC1CCN(C(=O)CSc2nnc(CNC(=O)c3ccc(F)cc3)o2)CC1	0%	7%	11	3%	2
CCC(C)COC(=O)C(C#N)c1nc2ccccc2nc1N1CCCCC1 (stereo not given)	-90%	?	-22	-99%	-3
O=C(O)C1CCN(c2c([N+](=O)[O-])cc(C(F)(F)F)cc2[N+](=O)[O-])CC1	-50%	-23%	-7	-13%	-5
COC(=O)[C@@]1(Cc2ccccc2)[C@H]2c3cc(C(=O)N4CCCC4)n(CCSCCO)c3C[C@H]2CN1C(=O)c1ccccc1	-27%	1.7µM*	-14	2.3µM*	-4
Cc1cc(NCc2ccccn2)ccc1Br	-31%	102%	74*	210%	34*
CCOC(=O)c1ccc(NC(=O)NCc2ccccc2)cc1	-3%	-17%	2	?	12

Screens from PubChem.
